In PMC7819943, “Rice protein-binding microarrays: a tool to detect cis-acting elements near promoter regions in rice” one finds binding signal data, which are given here for 44 sequences.

In all, about 35,000 sequences were measured (“fluorescence intensity (a.u.)”: median about 10,000, highest 2% from about 52,000 on). The full list was thinned out, with the highest values kept by preference.

The target in the experiment is T1, OsWOX13 (Oryza sativa, UniProt Q5QMM3 1-267).
T1 sequence: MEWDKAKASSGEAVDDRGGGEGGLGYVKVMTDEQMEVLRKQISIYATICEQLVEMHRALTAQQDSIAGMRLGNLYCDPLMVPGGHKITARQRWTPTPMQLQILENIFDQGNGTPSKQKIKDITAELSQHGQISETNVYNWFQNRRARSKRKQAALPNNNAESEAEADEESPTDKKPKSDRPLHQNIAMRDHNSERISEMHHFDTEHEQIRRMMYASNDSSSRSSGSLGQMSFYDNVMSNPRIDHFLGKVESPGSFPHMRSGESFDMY
Description: protein-binding microarray (RPBM); PBS, 2% BSA, 51.3 ng/ul salmon testes DNA, 50 uM zinc acetate, 200 nM TF, 25 C, 1 h; high values mean tight binding. As to conditions: protein: recombinant; tags: N-terminal polyhistidine and DsRed monomer fusion (pET32a); label: CyDye5-dUTP incorporated in the synthesized complementary strand; 3' TTTTT single-stranded linker to array surface; dsDNA, one strand shown. The method, boiled down:
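The binding signal for each feature is its fluorescence intensity in arbitrary units. An Axon 4000B scanner was used to read a custom Agilent array that had been made double-stranded with Cy5-dUTP primer extension, blocked with 2% BSA, incubated at 25 °C for 1 h with 200 nM protein in PBS, 2% BSA, salmon testes DNA and 50 µM zinc acetate, and washed. The protein was an N-terminal polyhistidine–DsRed transcription factor fusion from E. coli BL21-CodonPlus, purified on Ni–NTA.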
On to “ATAATTGATTGCTTTTGATGATTTCACCCTTATTTTGCTGCGGAGTCACCTAGTGCAG”, for which the binding signal is 65100 fluorescence intensity (a.u.). As for “CCCTAATCCCATTTAATCAGCACAGCTTCTTAATTACTCCCGGAGTCACCTAGTGCAG”, the figure is 6810 fluorescence intensity (a.u.). As for “TTTCAAATCAAATCCAATCCTCCTCCTCCAGATCTCTCCACGGAGTCACCTAGTGCAG”, the figure is 3410 fluorescence intensity (a.u.). Take “TTATGTAATTATAATTTATTTTATTGTGACTTGATTTATCCGGAGTCACCTAGTGCAG”: the binding signal was 34000 fluorescence intensity (a.u.). As for “ATCCGATTAATTAATTTGATTTAATGTAATGTAATTAGGGCGGAGTCACCTAGTGCAG”, the binding signal is 64600 fluorescence intensity (a.u.).

For the sequence “TATAAATAACTTTGAAGATTGAATCGACATATCATACGATCGGAGTCACCTAGTGCAG”, the binding signal is 21200 fluorescence intensity (a.u.).

Regarding “TTAAATAAATTACTTTTAAATTAATAAAATGTTTGAATATCGGAGTCACCTAGTGCAG”, the binding signal was 5500 fluorescence intensity (a.u.). With “TCAAAATTAGAAGTTTGAAGAAATTGGAACGATGTGATGGCGGAGTCACCTAGTGCAG”, the binding signal was 7940 fluorescence intensity (a.u.). On to “GCAATCAATCAATCAATCATATATCCATATCAAATTAAGCCGGAGTCACCTAGTGCAG”, for which the binding signal was 61800 fluorescence intensity (a.u.). Under “TCAGTATGTGATTGATTGAAAACTGAAATGGTAGACATACCGGAGTCACCTAGTGCAG” stands 53400 fluorescence intensity (a.u.). With “ATTGATAATTAGTTCACCGAAGTAGTAGGGCGCGACACGCCGGAGTCACCTAGTGCAG”, the binding signal was 15900 fluorescence intensity (a.u.). As for “TGGAATTGATTATGATGCTGTTTCCTTCATGGGAGCTCTACGGAGTCACCTAGTGCAG”, the figure is 31900 fluorescence intensity (a.u.); as for “AATCAATTTAATAATTGATTAAACAGAGCAAATTTTAGCTCGGAGTCACCTAGTGCAG”, 65100 fluorescence intensity (a.u.). As for “AACAGTTCTGCTGAACCTCTTTTGCCTGCCCAAATCAAAACGGAGTCACCTAGTGCAG”, the figure is 7650 fluorescence intensity (a.u.); as for “TGTAATTATAATTTATTTTGTGATGAGTTGTTTTATCACTCGGAGTCACCTAGTGCAG”, 55800 fluorescence intensity (a.u.). Under “ATTTATAAATTGATTTGGAGCACAGATCGATACGTGCAGACGGAGTCACCTAGTGCAG” stands 53400 fluorescence intensity (a.u.); under “CTATAATTTGTAGATGATGTAGTATAATTATATTTAATCACGGAGTCACCTAGTGCAG”, 37300 fluorescence intensity (a.u.); under “ATCAATCACTACTGCATATTACTATAATCTCCTCTATACTCGGAGTCACCTAGTGCAG”, 5200 fluorescence intensity (a.u.).

“CATAAATTTTCCGTGCCAACTTTGATCATCCGTTTTATTTCGGAGTCACCTAGTGCAG”: the binding signal was 5660 fluorescence intensity (a.u.). For the sequence “CTTAATTTAGAGTTGATTTTGGAGTTTCTTTTATCGTAGTCGGAGTCACCTAGTGCAG”, the binding signal was 39500 fluorescence intensity (a.u.).

For the sequence “CTCCACTAATCTAAAATTTGTTTAATGGATCATTGCATCACGGAGTCACCTAGTGCAG”, the binding signal was 16000 fluorescence intensity (a.u.). On to “AAAATAGTTAATACTCAATTAATCATGAGCTAATGGCTCACGGAGTCACCTAGTGCAG”, for which the binding signal was 9240 fluorescence intensity (a.u.). For “ATCATGGCAAATGATTGAAACTTTGAAGTAACGTTGGTGCCGGAGTCACCTAGTGCAG”, the binding signal is 38800 fluorescence intensity (a.u.). As for “AATCAAATTGCCACTTAAATCTATTGCCTCAAGTGAACAGCGGAGTCACCTAGTGCAG”, the binding signal was 16100 fluorescence intensity (a.u.). Turning to “TTCACTAATCAATCAACTTAATTTGCTCTGTCAATGTGCACGGAGTCACCTAGTGCAG”, the binding signal is 61700 fluorescence intensity (a.u.).

Turning to “CGTACCAGCTGATTGATGGTGTCACTCACCAAATGTTCTTCGGAGTCACCTAGTGCAG”, the binding signal was 34300 fluorescence intensity (a.u.). As for “GCGCTGATACTTGTAATCAATCAACTCATCAGCATGGTCTCGGAGTCACCTAGTGCAG”, the figure is 26100 fluorescence intensity (a.u.). In the case of “AGAAATTGATTATGGATGAGTGCCCTTCTGCCTATTATGTCGGAGTCACCTAGTGCAG”, the binding signal is 55900 fluorescence intensity (a.u.). Consider “TAAAAGATTTGTATCACAAATTAGTCGCAATTTGTATAATCGGAGTCACCTAGTGCAG”, for which the binding signal is 9610 fluorescence intensity (a.u.). As for “GTCAAATTTATGGCATTGATAGAGTTTTAGTAGGGGTGTTCGGAGTCACCTAGTGCAG”, the figure is 21000 fluorescence intensity (a.u.); as for “AGTAAAATGATTTGTAGTGTTAATAATAAAGAATAAATTACGGAGTCACCTAGTGCAG”, 10000 fluorescence intensity (a.u.); as for “ACATCACTAATTAATGTAATTTAAGTGGCTCATTTGCTCACGGAGTCACCTAGTGCAG”, 31900 fluorescence intensity (a.u.). Under “TGTGACAAACAATGATTACCAAGCTTTTGGGGAAATATAGCGGAGTCACCTAGTGCAG” stands 16900 fluorescence intensity (a.u.); under “GTGTAATTTTGTTAGGAAATTTGGGTTTGAATCAGTGGAACGGAGTCACCTAGTGCAG”, 12500 fluorescence intensity (a.u.). Under “AATGATTAGAATTTGGTAAAGTAGAGGACAAAGATAAAATCGGAGTCACCTAGTGCAG” stands 7910 fluorescence intensity (a.u.). Turning to “AGTCAAATTAATCACGCAGCTGAATGCTGAATAATGTGTCCGGAGTCACCTAGTGCAG”, the binding signal is 24000 fluorescence intensity (a.u.). For “CTCTACAGTAAATCAAACAGTAATCACACTCCAAACAAAACGGAGTCACCTAGTGCAG”, the binding signal is 5420 fluorescence intensity (a.u.).

As for “GCTTGATGACCAAGTATATATAAACATGTCAGTGATTATTCGGAGTCACCTAGTGCAG”, the binding signal was 5670 fluorescence intensity (a.u.). Regarding “AGTGTGATTGATGCACAAACAAACAGCTCAAGTTGAGGCCCGGAGTCACCTAGTGCAG”, the binding signal is 55400 fluorescence intensity (a.u.). With “TAATAATTTGGGGAGCTTAATTGCTATCCAGTGATATATACGGAGTCACCTAGTGCAG”, the binding signal was 11100 fluorescence intensity (a.u.). As for “AGTTAATTAATTAGTCCATCCAAGGAAGGAGTATATGATTCGGAGTCACCTAGTGCAG”, the figure is 55800 fluorescence intensity (a.u.); as for “AAGATTGGATTCGCTGCAATACCATCACTAAACTCGGCTTCGGAGTCACCTAGTGCAG”, 12800 fluorescence intensity (a.u.); as for “ACTTACAAATTTTGTACTCAATTGAGATGTGCTTCGATTGCGGAGTCACCTAGTGCAG”, 5640 fluorescence intensity (a.u.). Consider “CATTCTAATTAGCAATGGTCACCACGAATGATTAATGTAGCGGAGTCACCTAGTGCAG”, for which the binding signal is 28200 fluorescence intensity (a.u.).
